According to PubChem BioAssay (EPA / NIEHS):
Values joined by “and” are separate entries in the source; they are usually repeats but may differ in a detail not shown here. Equal values may be shown once. More than one record can exist for a structure, and the calls need not agree. Active and inactive are the calls of the source. The calls were made as follows: active = hit-call score of the fitted dose curve at least 0.9, where 1 is the maximum; inactive = score below 0.9.

Legend:
[1] = BSK_hDFCGF_SRB: Viability Assessment in the BioMAP Diversity Plus: hDFCGF Assay (AID 2283061); conditions: primary human foreskin fibroblasts;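 also: cells exposed to compound for 24 h before the read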
In short: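 Readout is SRB absorbance at 560 nm, reflecting total protein in parallel cultures of human foreskin fibroblasts harvested 24 h after chemical dosing. Activity was fitted bidirectionally relative to DMSO.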

[2] = read-out: Monokine induced gamma interferon (MIG), CXCL9 (gene 4283); assay: BSK_hDFCGF_MIG: BioMAP Diversity Plus: hDFCGF Assay for Monokine induced gamma interferon (MIG) Biomarker Activity (AID 2283063); conditions: primary human foreskin fibroblasts; actives raise or lower the signal
In short: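 Chemicals were added to primary human foreskin fibroblast cultures, which were sampled 24 h later. MIG levels were then quantified by ELISA and responses fitted in both directions relative to DMSO.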

[3] = read-out: Matrix Metallopeptidase 1 (MMP1), MMP1 (gene 4312); assay: BSK_hDFCGF_MMP1: BioMAP Diversity Plus: hDFCGF Assay for Matrix Metallopeptidase 1 (MMP1) Biomarker Activity (AID 2283064); conditions: primary human foreskin fibroblasts; actives raise or lower the signal
In short: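 Primary human foreskin fibroblasts in the hDFCGF system were dosed with test chemical, and MMP1 was measured by ELISA 24 h later. Values come from bidirectional curve fitting against the DMSO baseline.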

[4] = read-out: Vascular cell adhesion molecule 1 (VCAM1), VCAM1 (gene 7412); assay: BSK_hDFCGF_VCAM1: BioMAP Diversity Plus: hDFCGF Assay for Vascular cell adhesion molecule 1 (VCAM1) Biomarker Activity (AID 2283065); conditions: primary human foreskin fibroblasts; actives raise or lower the signal;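 as to AC50: VCAM-1 protein level quantified by ELISA after 24 h chemical exposure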
In short: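 Human foreskin fibroblast primary cells, chemical exposure 24 h; VCAM-1 by ELISA; bidirectional fit, DMSO = negative control/baseline.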

[5] = read-out: Plasminogen activator inhibitor-1 (PAI1), SERPINE1 (gene 5054); assay: BSK_hDFCGF_PAI1: BioMAP Diversity Plus: hDFCGF Assay for Plasminogen activator inhibitor-1 (PAI1) Biomarker Activity (AID 2283066); conditions: primary human foreskin fibroblasts; actives raise or lower the signal
In short: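 Human foreskin fibroblasts in the hDFCGF system were dosed with compound for 24 h; PAI-1 was quantified by ELISA. Bidirectional curve fitting used DMSO as negative control and baseline.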

[6] = read-out: Intercellular Adhesion Molecule 1 (ICAM1), ICAM1 (gene 3383); assay: BSK_KF3CT_ICAM1: BioMAP Diversity Plus: KF3CT Assay for Intercellular Adhesion Molecule 1 (ICAM1) Biomarker Activity (AID 2283067); conditions: primary human keratinocytes with fibroblasts; actives raise or lower the signal
In short: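 ICAM-1 levels are measured by ELISA 24 h after dosing a primary human co-culture of keratinocytes and foreskin fibroblasts. Activity in either direction is fitted relative to DMSO vehicle.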

[7] = read-out: Interferon-gamma inducible Protein 10 (IP10), CXCL10 (gene 3627); assay: BSK_KF3CT_IP10: BioMAP Diversity Plus: KF3CT Assay for Interferon-gamma inducible Protein 10 (IP10) Biomarker Activity (AID 2283068); conditions: primary human keratinocytes with fibroblasts; actives raise or lower the signal
In short: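 In a primary skin co-culture of keratinocytes and fibroblasts, IP-10 is quantified by ELISA at 24 h after dosing. SRB staining of parallel wells monitors overt toxicity. Curves are fitted both directions against DMSO.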

[8] = BSK_KF3CT_SRB: Viability Assessment in the BioMAP Diversity Plus: KF3CT Assay (AID 2283069); conditions: primary human keratinocytes with fibroblasts;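 also: total protein by sulforhodamine B staining as a cytotoxicity measure; read 24 h after compound addition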
In short: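 Human primary keratinocyte plus foreskin fibroblast co-culture exposed to chemicals for 24 h. Total protein measured by 0.1% sulforhodamine B staining after 10% TCA fixation, read at 560 nm; bidirectional fitting versus DMSO baseline.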

[9] = read-out: Interleukin-1 alpha (IL1a), IL1A (gene 3552); assay: BSK_KF3CT_IL1a: BioMAP Diversity Plus: KF3CT Assay for Interleukin-1 alpha (IL1a) Biomarker Activity (AID 2283070); conditions: primary human keratinocytes with fibroblasts; actives raise or lower the signal
In short: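 Human keratinocyte plus foreskin fibroblast primary co-culture, sampled 24 h after chemical dosing. IL-1a measured by ELISA; responses fitted bidirectionally against DMSO baseline (negative control), so gain or loss of signal both count.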

[10] = read-out: TIMP metallopeptidase inhibitor 2 (TIMP2), TIMP2 (gene 7077); assay: BSK_KF3CT_TIMP2: BioMAP Diversity Plus: KF3CT Assay for TIMP metallopeptidase inhibitor 2 (TIMP2) Biomarker Activity (AID 2283071); conditions: primary human keratinocytes with fibroblasts; actives raise or lower the signal
In short: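 Human primary keratinocyte/foreskin fibroblast co-culture dosed with chemical and sampled at 24 h. TIMP-2 levels quantified by ELISA; bidirectional fitting against DMSO negative control as baseline.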

[11] = read-out: C-C motif chemokine 2 (Homo sapiens) (UniProt P13500); assay: BSK_KF3CT_MCP1: BioMAP Diversity Plus: KF3CT Assay for Monocyte Chemoattractant Protein 1 (MCP1/CCL2) Biomarker Activity (AID 2283073); conditions: primary human keratinocytes with fibroblasts; actives raise or lower the signal
In short: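 ELISA readout of MCP-1 after 24 h chemical dosing of a human skin primary co-culture of keratinocytes and foreskin fibroblasts. Activity was fitted in both directions against DMSO.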

[12] = read-out: Matrix Metallopeptidase 9 (MMP9), MMP9 (gene 4318); assay: BSK_KF3CT_MMP9: BioMAP Diversity Plus: KF3CT Assay for Matrix Metallopeptidase 9 (MMP9) Biomarker Activity (AID 2283074); conditions: primary human keratinocytes with fibroblasts; actives raise or lower the signal;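 as to AC50: MMP9 protein level quantified by ELISA in the co-culture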
In short: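 Keratinocyte plus foreskin fibroblast human primary skin co-culture was dosed with chemical and MMP-9 was quantified by ELISA 24 h later. Bidirectional curve fitting used DMSO as negative control and activity baseline.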

[13] = read-out: urokinase plasminogen activator (uPA), PLAU (gene 5328); assay: BSK_KF3CT_uPA: BioMAP Diversity Plus: KF3CT Assay for urokinase plasminogen activator (uPA) Biomarker Activity (AID 2283075); conditions: primary human keratinocytes with fibroblasts; actives raise or lower the signal
In short: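 Human keratinocyte plus foreskin fibroblast primary co-culture exposed to chemical for 24 h. uPA levels were quantified by ELISA, and activity was fitted bidirectionally against a DMSO negative-control baseline.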

[14] = read-out: CD40, CD40 (gene 958); assay: BSK_LPS_CD40: BioMAP Diversity Plus: LPS Assay for CD40 Biomarker Activity (AID 2283076); conditions: primary human HUVEC with PBMC; actives raise or lower the signal
In short: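 Cells were dosed, incubated 24 h, then assayed for CD40 by ELISA. Gain or loss of signal was analysed relative to DMSO controls. The culture paired human umbilical vein endothelium with peripheral blood mononuclear cells.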

[15] = read-out: E-selectin (Homo sapiens) (UniProt P16581); assay: BSK_LPS_Eselectin: BioMAP Diversity Plus: LPS Assay for Eselectin Biomarker Activity (AID 2283077); conditions: primary human HUVEC with PBMC; actives raise or lower the signal
In short: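 Primary human vascular co-culture (endothelium plus PBMC) was dosed with chemical, then E-selectin quantified by ELISA at 24 h. Endpoint values derive from bidirectional curve fitting relative to DMSO.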

[16] = read-out: Interleukin-8 (IL8), CXCL8 (gene 3576); assay: BSK_LPS_IL8: BioMAP Diversity Plus: LPS Assay for Interleukin-8 (IL8) Biomarker Activity (AID 2283078); conditions: primary human HUVEC with PBMC; actives raise or lower the signal
In short: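 Readout is IL-8 by ELISA, taken 24 h after compounds were added to LPS-stimulated endothelial/PBMC co-cultures. Both increases and decreases relative to DMSO control were scored through bidirectional fitting.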

[17] = BSK_LPS_SRB: Viability Assessment in the BioMAP Diversity Plus: LPS Assay (AID 2283079); conditions: primary human HUVEC with PBMC;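 also: total protein by sulforhodamine B absorbance as a cytotoxicity measure; measured one day after compound addition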
In short: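 Readout is SRB absorbance at 560 nm (0.1% stain, TCA-fixed parallel cultures) as a total-protein cytotoxicity measure. Cells: primary human umbilical vein endothelium plus peripheral blood mononuclear cells, 24 h after chemical exposure; DMSO served as baseline.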

[18] = read-out: Interleukin-1 alpha (IL1a), IL1A (gene 3552); assay: BSK_LPS_IL1a: BioMAP Diversity Plus: LPS Assay for Interleukin-1 alpha (IL1a) Biomarker Activity (AID 2283080); conditions: primary human HUVEC with PBMC; actives raise or lower the signal
In short: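 ELISA read-out of IL-1 alpha from a human primary vascular co-culture (endothelium plus PBMC) under LPS, sampled 24 hours post-dosing. Activity was fitted in both directions relative to DMSO controls.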

[19] = read-out: Transforming growth factor beta 1 (TGFb1), TGFB1 (gene 7040); assay: BSK_KF3CT_TGFb1: BioMAP Diversity Plus: KF3CT Assay for Transforming growth factor beta 1 (TGFb1) Biomarker Activity (AID 2283072); conditions: primary human keratinocytes with fibroblasts; actives raise or lower the signal
In short: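 Human keratinocyte plus foreskin fibroblast primary co-culture, dosed with chemical for 24 h. TGF-b1 quantified by ELISA. Activity fitted bidirectionally against DMSO negative control as baseline.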

Measured: AC50

Chain of E-selectin (Homo sapiens) (P16581 whole entry, looked up): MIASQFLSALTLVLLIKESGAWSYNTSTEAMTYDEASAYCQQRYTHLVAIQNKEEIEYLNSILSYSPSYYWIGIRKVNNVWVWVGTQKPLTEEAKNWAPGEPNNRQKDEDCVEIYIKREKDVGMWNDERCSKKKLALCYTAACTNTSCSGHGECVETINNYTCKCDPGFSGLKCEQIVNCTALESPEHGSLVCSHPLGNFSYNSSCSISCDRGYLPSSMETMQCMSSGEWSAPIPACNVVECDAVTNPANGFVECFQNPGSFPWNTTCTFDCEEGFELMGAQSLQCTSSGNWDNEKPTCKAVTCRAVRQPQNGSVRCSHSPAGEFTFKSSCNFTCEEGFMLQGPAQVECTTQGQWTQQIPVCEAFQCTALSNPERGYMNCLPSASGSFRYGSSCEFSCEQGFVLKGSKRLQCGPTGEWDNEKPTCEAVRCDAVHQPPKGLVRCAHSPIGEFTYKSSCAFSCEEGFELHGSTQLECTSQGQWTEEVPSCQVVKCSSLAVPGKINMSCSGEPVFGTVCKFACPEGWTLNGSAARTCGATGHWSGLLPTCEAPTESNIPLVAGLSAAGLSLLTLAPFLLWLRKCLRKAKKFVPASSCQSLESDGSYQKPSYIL

OCC(O)CC(F)(F)C(F)(F)C(F)(F)C(F)(F)C(F)(F)C(F)(F)C(F)(F)C(F)(F)F (centres undefined)
inactive: [1] | [2] | [3] | [4] | [5] | [6] | [7] | [8] | [9] | [10] | [11] | [12] | [13] | [14] | [15] | [16] | [17] | [18]
active: [9] 166 nM

OCC(O)CC(F)(F)C(F)(F)C(F)(F)C(F)(F)F (centres undefined)
not listed: [19]
inactive: all other assays above

O=C(O)C(F)(F)C(F)(F)C(F)(F)OC(F)(C(F)(F)F)C(F)(F)F
active: [12] 24.7 µM | [16] 7.64 µM and 9.75 µM
inactive: [1] | [2] | [3] | [4] | [5] | [6] | [7] | [8] | [9] | [10] | [11] | [12] | [13] | [15] | [17]

CC(C)(C)c1cc(CCC(=O)NCCCCCCNC(=O)CCc2cc(C(C)(C)C)c(O)c(C(C)(C)C)c2)cc(C(C)(C)C)c1O
not listed: [14] | [18]
inactive: all other assays above

CNS(=O)(=O)C(F)(F)C(F)(F)C(F)(F)C(F)(F)C(F)(F)C(F)(F)C(F)(F)C(F)(F)F
active: [4] 800 nM and 1.94 µM | [12] 20.4 µM | [17] 22.5 µM
inactive: [1] | [2] | [3] | [5] | [6] | [7] | [8] | [9] | [10] | [11] | [12] | [13] | [15] | [16] | [17]

C=CC(=O)OCC(F)(F)C(F)(F)C(F)(F)COC(=O)C=C
active: [1] 2.51 µM and 2.73 µM | [2] 918 nM and 499 nM | [3] 5.8 µM and 4.94 µM | [4] 2.35 µM and 1.96 µM | [5] 3.85 µM and 3.09 µM | [6] 21.8 µM and 21.3 µM | [7] 28.4 µM and 17.6 µM | [8] 36.6 µM and 41.6 µM | [9] 30 µM and 5.95 µM | [10] 30 µM | [11] 22.3 µM and 12.7 µM | [12] 24 µM and 20.9 µM | [13] 21.1 µM and 25.7 µM | [15] 16.1 µM and 13.1 µM | [16] 15.9 µM and 14.8 µM | [17] 48.6 µM and 47.4 µM

OCC(F)(F)C(F)(F)C(F)(F)CO
not listed: [14] | [18] | [19]
inactive: all other assays above

CCOC(=O)CC(=O)C(F)(F)C(F)(F)F
not listed: [18] | [19]
inactive: all other assays above

NCC(F)(F)C(F)(F)C(F)(F)C(F)(F)C(F)(F)C(F)(F)C(F)(F)C(F)(F)F
not listed: [14] | [18] | [19]
inactive: all other assays above
